In patent US20130022590, “Compositions Comprising Zinc Finger Domains and Uses Therefor” (published 2013):

Biological target: T1, ZRANB2-F2 (Homo sapiens, UniProt O95218 O95218:65-95)
T1 chain: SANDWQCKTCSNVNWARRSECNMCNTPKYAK
Assay: FP; about 4-fold to 8-fold stated in p392
Details: tags: GST fusion (FA); label: 5'-fluorescein; ssRNA
Experimental: Fluorescence Anisotropy titrations e.g., as shown in FIGS. 1D-F, 8 and 35, were carried out using standard protocols. In brief, 5′-Fluorescein-labeled RNA oligonucleotides were quantified by A₂₆₀, correcting for fluorescein absorbance by using A₄₉₃. For single-site experiments, the sequence […] (SEQ ID NO: 28), or single base mutants thereof, was used. For double-site experiments, two AGGUAA sites were separated by different length sequences as indicated, and the total oligonucleotide lengths were kept constant by the symmetrical addition of adenines to each end. […] Protein was titrated into this starting solution and anisotropy values measured on a Cary Eclipse fluorescence spectrophotometer fitted with manual polarizer and long-pass filters set to 475 and 515 nm for excitation and emission, respectively. […] Association constants were determined by nonlinear least squares regression analysis using a 1:1 binding model.
To determine whether changing arginine-82 (R82) would affect the binding preference of ZRANB2-F2 from GGU to GAU, the point mutation R82Q in ZNF 2 of ZRANB2 was made and the ability of both the wild type (W) protein and the R82Q mutant to bind to AGGUAA and AGAUAA was assessed by fluorescence anisotropy binding assays as described previously in Example 1.
AGAUAA was tested, and the binding signal was roughly 4 fold lower than AGGUAA.
